In PubChem BioAssay (NCI):
Compounds without any hit were thinned out: in the full panel of roughly 83,000, 20% have a hit.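 A percent growth of 40 corresponds to 60% growth inhibition; 0 means no net growth; -100 means all cells died. Active threshold: below 10.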 A number with no mark means an inactive call. Active and inactive are the calls of the source.

Assays:
Experiment in all cases: NCI-60 one-dose screen, 48 h (100 = growth as untreated, 0 = no growth, -100 = all killed)
Conditions in all cases: 10 µM unless noted
SR leukemia = system: SR leukemia
RPMI-8226 leukemia = system: RPMI-8226 leukemia
OVCAR-8 ovarian = system: OVCAR-8 ovarian
OVCAR-5 ovarian = system: OVCAR-5 ovarian
OVCAR-4 ovarian = system: OVCAR-4 ovarian
SK-OV-3 ovarian = system: SK-OV-3 ovarian
IGROV1 ovarian = system: IGROV1 ovarian
OVCAR-3 ovarian = system: OVCAR-3 ovarian
HS 578T breast = system: HS 578T breast
NCI/ADR-RES ovarian = system: NCI/ADR-RES ovarian
T-47D breast = system: T-47D breast
BT-549 breast = system: BT-549 breast
MDA-MB-435 melanoma = system: MDA-MB-435 melanoma
SW-620 colon = system: SW-620 colon
MCF7 breast = system: MCF7 breast
HCT-116 colon = system: HCT-116 colon
HCC-2998 colon = system: HCC-2998 colon
KM12 colon = system: KM12 colon
MDA-MB-468 breast = system: MDA-MB-468 breast

Structure (SMILES)	growth (SR leukemia)	growth (RPMI-8226 leukemia)	growth (OVCAR-8 ovarian)	growth (OVCAR-5 ovarian)	growth (OVCAR-4 ovarian)	growth (SK-OV-3 ovarian)	growth (IGROV1 ovarian)	growth (OVCAR-3 ovarian)	growth (HS 578T breast)	growth (NCI/ADR-RES ovarian)	growth (T-47D breast)	growth (BT-549 breast)	growth (MDA-MB-435 melanoma)	growth (SW-620 colon)	growth (MCF7 breast)	growth (HCT-116 colon)	growth (HCC-2998 colon)	growth (KM12 colon)	growth (MDA-MB-468 breast)
C=CCSc1nnc(-c2ccc(-c3nc4ccc(Cl)cc4[nH]3)cc2)o1	23.7%	55.2%	63.9%	76.8%	66.5%	88.8%	59.6%	34%	36.2%	54.3%	68.4%	22.6%	-22.5% (active)	27.8%	25.1%	29.5%	83.4%	34.6%	28.6%
COc1cc2cc(C(=O)N3C[C@@H](CCl)c4c3cc(OC(=O)N(CCC(=O)N3CCN(C)CC3)C3CCCCC3)c3ccccc43)[nH]c2c(OC)c1OC	-38.8% (active)	-30.3% (active)	-48.3% (active)	-59.1% (active)	-83.5% (active)	-57.7% (active)	-59.2% (active)	-65.3% (active)	-34% (active)	-62.1% (active)	-43.1% (active)	-94.4% (active)	-90.8% (active)	-55% (active)	-59.6% (active)	-88.1% (active)	-91% (active)	-39.1% (active)	-91.8% (active)
O=C(CSc1nc2c(c(=O)[nH]1)CCCC2)Nc1ccccc1C(=O)O	88.5%	104%	109%	106%	125%	106%	110%	91.7%	108%	112%	105%	117%	109%	116%	85.9%	96.2%	123%	103%	100%
Cc1nc(N)ncc1-c1ccc2ncnc(N3CCc4cc(F)c(Cl)cc43)c2c1	45.1%	59.5%	65.4%	49.7%	59.6%	56.5%	-10.1% (active)	52%	20.1%	62.7%	28.1%	66.8%	94.6%	85.2%	41.7%	70.4%	80.7%	88.2%	-22.5% (active)
COc1ccc2c(c1)C(Sc1ccc(F)cc1)c1c(nc(N)c(C#N)c1N)O2 (centres undefined)	38%	71.7%	90.1%	122%	97.8%	122%	70.6%	128%	85.5%	95.3%	79%	62.1%	91%	84.7%	67.5%	79.9%	114%	85%	99.6%
COc1ccccc1NC(=O)c1ccc(NC(=O)CCl)s1	2.06% (active)	-37.4% (active)	-61% (active)	2.87% (active)	65.2%	-4.26% (active)	-63.9% (active)	1.97% (active)	18.3%	2.28% (active)	40.6%	-57.7% (active)	0.365% (active)	-18.5% (active)	-35% (active)	-68.5% (active)	27.2%	25.8%	-29.6% (active)
COc1ccc2[nH]c(=O)cc(-n3ncc(C(=O)/C=C/c4cc(OC)c(OC)c(OC)c4)c3C)c2c1	-11.8% (active)	-45.2% (active)	14.5%	-26.3% (active)	36.5%	6.3% (active)	-0.815% (active)	-34.6% (active)	57.3%	7.59% (active)	5.38% (active)	-57.2% (active)	1.51% (active)	-51.9% (active)	1.39% (active)	-52.9% (active)	-93.9% (active)	-37.2% (active)	-71.1% (active)
CS(=O)(=O)Nc1cccc(-n2cnc3cc(-c4ccc(O)cc4)ccc32)c1	32.1%	27.2%	30.8%	56%	67.1%	35.6%	57.7%	30.7%	40.8%	29.8%	49.1%	49.9%	-37.6% (active)	46.2%	23.6%	33.5%	63.9%	26.6%	6.92% (active)
COc1ccc(Nc2ncnc3sc4c(c23)CCN(Cc2ccccc2)C4)cc1	82.9%	62.1%	82.8%	106%	68.4%	102%	80.8%	93.7%	74.8%	76.7%	27.3%	38.8%	82.1%	99.8%	53.4%	86.4%	105%	82.1%	56.6%
Cn1cc(-c2cc(N)n3nc(-c4c[nH]c5ccccc45)cc3n2)c2ccccc21	12.1%	-3.23% (active)	-83% (active)	-79% (active)	-34.7% (active)	-95.1% (active)	-79.8% (active)	-79.4% (active)	-23.7% (active)	-40.6% (active)	-56.6% (active)	-92.5% (active)	-80.6% (active)	-87.1% (active)	-77.3% (active)	-88% (active)	-77.1% (active)	-80% (active)	-79.8% (active)
Cc1nc2sccn2c1-c1nnc(SCC(C)C)o1	44.8%	57.9%	93.2%	90.5%	86%	102%	89.4%	104%	88.7%	79%	59.4%	88.7%	102%	97.6%	37.5%	82.8%	113%	98.1%	4.49% (active)
C[C@@H](Nc1c(C#N)cnc2ccc(-c3cnc4[nH]ncc4c3)cc12)c1ccccc1	-8.05% (active)	-1.82% (active)	24.4%	15.2%	36.9%	19.5%	-60.6% (active)	3.49% (active)	-19.5% (active)	17.7%	10.9%	-21.7% (active)	22.4%	40.2%	-27.9% (active)	20.2%	33.3%	30%	-70.1% (active)
CN1CCc2c(sc3ncnc(N/N=C/c4cccc(Cl)c4Cl)c23)C1	8.87% (active)	-16% (active)	-38.6% (active)	88%	-24.8% (active)	90.6%	10.6%	25.1%	38.2%	49.4%	-6.02% (active)	63.3%	39.3%	-36.9% (active)	-39.1% (active)	-82.8% (active)	6.03% (active)	88%	33.2%
O=C(Nc1ccc(Cl)c(C(F)(F)F)c1)N1CCN(c2cc(-c3cn(-c4ccccc4)nc3-c3cccc(O)c3)ccn2)CC1	10.8%	-13.7% (active)	8.11% (active)	-35.1% (active)	13.5%	24.3%	10.8%	13.5%	7.22% (active)	-23.9% (active)	-1.78% (active)	-39.4% (active)	-65.4% (active)	16.6%	-22.2% (active)	4.83% (active)	6.31% (active)	-8.11% (active)	-34.8% (active)
COc1ccccc1NC(=O)N/N=C/c1c[nH]c2ccccc12	14.6%	13.5%	19.3%	34.4%	61.2%	26.2%	38.7%	-32.1% (active)	23.8%	-9.65% (active)	36.2%	15.5%	-22.8% (active)	35.9%	6.55% (active)	10.4%	6.44% (active)	3.61% (active)	-6.01% (active)
FC(F)(F)c1cc2c(Cl)ncnc2n1CCN1CCOCC1	-50.8% (active)	103%	64.7%	98.4%	19.7%	101%	-58.3% (active)	38.5%	95.8%	81.4%	96.2%	60.6%	86.4%	59.9%	89%	31.7%	-26.6% (active)	96.4%	40.1%
